From PubChem
Many of the other results were omitted from the sample, so hits are more common in it than they were.
Cruzain inh Det: cruzain (T. cruzi) inhibition with detergent. P25779. purified cruzain, Z-FR-AMC fluorescence, 0.01% Triton. Potency, µM, inactives show max response, negative = inhibition, most hits filed as inhibitors. actives 0.43% (n = 200,000). AID 1478;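 further: plate controls were neutral wells for no effect and buffer without enzyme for full effect; nearly all actives have a fitted effect of over 40% in size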
Target sequence (P25779 123-467 limits assumed): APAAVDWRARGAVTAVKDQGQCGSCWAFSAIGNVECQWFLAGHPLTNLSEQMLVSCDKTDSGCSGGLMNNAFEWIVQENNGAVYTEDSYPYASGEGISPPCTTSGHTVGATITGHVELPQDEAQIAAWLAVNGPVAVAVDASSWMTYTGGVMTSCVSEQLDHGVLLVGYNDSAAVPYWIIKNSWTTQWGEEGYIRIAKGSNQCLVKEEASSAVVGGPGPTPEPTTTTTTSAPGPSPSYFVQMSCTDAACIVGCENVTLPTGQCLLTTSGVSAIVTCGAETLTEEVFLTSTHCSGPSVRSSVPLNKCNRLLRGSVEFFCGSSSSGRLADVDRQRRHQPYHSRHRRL
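Enzyme 1.5 nM, Z-FR-AMC 2 uM, NaOAc 100 mM pH 5.5, DTT 5 mM, Triton X-100 0.01%; 15 min RT compound preincubation; kinetic ex360/em450, 60 s delta.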
Cruzain noTriton: cruzain (T. cruzi) inhibition without detergent | P25779 | Potency, µM, inactives show max response, negative = inhibition, usual class: inhibitors | actives 2.3% (n = 200,000) | purified cruzain, Z-FR-AMC fluorescence, no detergent;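 further: plate controls were enzyme without inhibitor for no effect and buffer without enzyme for full effect; nearly all actives have a fitted effect of over 40% in size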
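Purified cruzain at 1.5 nM, pre-incubated 15 min with compound at room temperature in 100 mM sodium acetate pH 5.5, 5 mM DTT, 0.00005% Triton X-100. Reaction started with 2 uM Z-FR-AMC; AMC fluorescence increase over 60 s gives rate.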
NS1 inh: blocks influenza NS1 protein function; Potency, µM (top dose mostly 46.1 µM), without a hit: at the top dose activity, positive = more growth; actives 0.4% (n = 270,000); AID 2326; calls by dose curve; further: actives are rising curves; nearly all actives have a fitted effect of over 50% in size
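Recovery from NS1-induced slow growth read by OD600 in budding yeast switched to galactose assay medium (pH 6.0, -URA) at 1:100 dilution. Compound 23 nl per well; the matching strain lacking NS1 serves as control.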
Starred values were filed as active, the others as inactive. Unless noted, the call rests on the fitted dose curve; in most records, active means well fitted curve in the direction sought with a large enough effect; inconclusive means small, poorly fitted or top-dose-only effect, or another doubt; inactive means no such curve, though single readings can be large; an effect the other way counts as inactive or inconclusive. Potency means the concentration at half of the fitted maximal effect.

Screening CC(=O)c1ccc(NC(=O)c2cn(-c3ccccc3)nc2-c2ccc(Br)cc2)cc1 returned Cruzain inh Det 1% and Cruzain noTriton -6%.
For NC(Cc1ccccc1)=NCC(=O)O the results were Cruzain inh Det 5%, Cruzain noTriton 4% and NS1 inh 2%.
Screening O=C(Cn1c(NCCO)nc2ccccc21)NCC(F)(F)F returned NS1 inh 2%.
O=C1NCCCc2c1oc1cc(Br)c(O)c(Br)c21 was read as Cruzain inh Det -1%, Cruzain noTriton -10% and NS1 inh 2%.
For CCc1c(C)sc(NC(=O)c2cc(-c3ccc(O)cc3)on2)c1C#N the results were Cruzain inh Det -1%, Cruzain noTriton 7.9µM* and NS1 inh 7%.
Screening O=C(Nc1nc2ccc(SC(F)F)cc2s1)c1ccc(NS(=O)(=O)c2ccc(F)c(F)c2)cc1 returned Cruzain inh Det -1%, Cruzain noTriton 32µM* and NS1 inh inconclusive.
Clc1cccc(N2CCN(c3nc4ccccc4n4nnnc34)CC2)c1 was read as Cruzain inh Det -3% and Cruzain noTriton 20µM*.
Screening Nc1nc(NCc2ccccc2)nc(Nc2ccc(F)cc2)c1[N+](=O)[O-] returned Cruzain inh Det -4%, Cruzain noTriton 7.9µM* and NS1 inh -1%.
O=C(NCc1ccc(Cl)cc1)c1cc2c(s1)-c1ccccc1SC2 was read as Cruzain inh Det -7% and Cruzain noTriton -79%.
`C=CCC1(O)CCOc2ccccc21` (configuration not stated) gave Cruzain inh Det 1% and Cruzain noTriton 4%.
Screening CCOc1ccc(N=c2oc3cc(O)ccc3cc2C(=O)NCC2CCCO2)cc1 (configuration not stated) returned Cruzain inh Det 2%, Cruzain noTriton 6.3µM* and NS1 inh 1%.
COc1ccc(-c2nsc(NC(=O)c3oc4cc(C)c(C)cc4c3C)n2)cc1 was read as Cruzain inh Det 3% and Cruzain noTriton 0%.
O=C1C=CC(=O)c2c1ccc1c2ccc2ccccc21 was read as Cruzain inh Det -11% and Cruzain noTriton -14%.
O=C(Nc1ccc(F)cc1)c1ccc(-n2cnc3cccnc32)cc1 was read as Cruzain inh Det -5% and Cruzain noTriton -3%.
Clc1ccc(/C=C/c2nc3ccccc3[nH]2)cc1 was read as Cruzain inh Det -20%, Cruzain noTriton 16µM* and NS1 inh -61%.
`Cc1oc2c(cc(NS(=O)(=O)c3cccs3)c3ccccc32)c1C(=O)OC(C)C` gave Cruzain inh Det -3%, Cruzain noTriton 32µM* and NS1 inh 28%.
Screening Cc1ccc(CSC2=Nc3sccc3C3=NC(=O)CN23)cc1 returned Cruzain inh Det -8%, Cruzain noTriton 20µM* and NS1 inh 21%.
For O=C(c1ccco1)[C@@H]1[C@@H]2C(=O)N(c3ccc(Br)cc3)C(=O)[C@@H]2C2c3ccccc3C=CN21 (some centres not stated) the results were Cruzain inh Det -4%, Cruzain noTriton 13µM* and NS1 inh 2%.
Screening C/C=C/C=O returned Cruzain inh Det 3% and Cruzain noTriton 7%.
For O=[N+]([O-])c1ccc(N/N=C/c2cccc(O)c2)cc1 the results were NS1 inh -81%.
Screening COc1ccccc1NS(=O)(=O)c1cccc(C(=O)N/N=C/c2cn(-c3ccccc3)nc2-c2ccccc2)c1 returned Cruzain inh Det -5%, Cruzain noTriton 13µM* and NS1 inh inconclusive.
C=C1C2(C(=O)NCc3ccco3)CCC(C2)C1(C)C (configuration not stated) was read as Cruzain inh Det 5%, Cruzain noTriton -10% and NS1 inh 0%.
Screening COC(=O)c1ccc(/C=N/Nc2nc(-c3ccccc3)cs2)cc1 returned Cruzain inh Det -6%, Cruzain noTriton 13µM* and NS1 inh -2%.
O=C(CSc1nnc2c(n1)[nH]c1ccc(F)cc12)Nc1ccccc1F was read as NS1 inh 0%.
For Cc1cccc(NC(=O)CSc2nnc(-c3ccco3)c(-c3ccco3)n2)c1C the results were Cruzain inh Det 28µM*, Cruzain noTriton 7.9µM* and NS1 inh inconclusive.
O=C(Nc1cc(-c2ccc(F)c(F)c2)no1)c1ccccc1F was read as Cruzain inh Det -3% and Cruzain noTriton 25µM*.
`Cc1cc(=O)[nH]c(N/N=C/c2c[nH]c3ccccc23)n1` gave NS1 inh 7%.
CC(=O)N1c2ccccc2C(=O)C1N1CCN(c2cc(Cl)ccc2C)CC1 (configuration not stated) was read as Cruzain inh Det -1% and Cruzain noTriton -20%.
Screening COc1ccc(NC(=O)Cn2c(=O)n(Cc3ccc(C(=O)NCc4ccccc4Cl)cc3)c(=O)c3ccccc32)cc1OC returned Cruzain inh Det -1% and Cruzain noTriton -8%.
Screening O=C(Nc1ccc(Cl)cc1C(F)(F)F)C(Sc1nnc(-c2cccs2)o1)c1ccccc1 (configuration not stated) returned Cruzain inh Det -2%, Cruzain noTriton inconclusive and NS1 inh 25%.
For COc1ccccc1C(=O)Nc1cc2c(cc1N1CCOCC1)n(C)c(=O)n2C the results were Cruzain inh Det 0% and Cruzain noTriton -3%.
For Cc1cccc(N2CCN(C(=O)C3CCCN(S(=O)(=O)c4ccc5c(c4)oc(=O)n5C)C3)CC2)c1C (configuration not stated) the results were Cruzain inh Det -3% and Cruzain noTriton -9%.
Screening COc1cccc(NC(=O)N2CCN(c3nc(-c4cccc(OC)c4)cs3)CC2)c1 returned NS1 inh 0%.
`COc1ccc(-n2c(=O)c3ccccc3n(Cc3cccc(C)c3)c2=O)cc1` gave Cruzain inh Det 0% and Cruzain noTriton 5%.
Cc1ccc(C2=C(O)c3ccccc3C(=O)C2=O)cc1 was read as NS1 inh -91%.
`O=C(Nc1cccc(Cl)c1)c1cc(S(=O)(=O)N2CCCc3ccccc32)ccc1F` gave Cruzain inh Det 0% and Cruzain noTriton -53%.
Screening Cc1sc2ncnc(SCC(=O)c3ccc(O)cc3O)c2c1C returned NS1 inh -33%.
For Cc1cccc(Oc2coc3cc(OC(=O)c4cc5ccccc5oc4=O)ccc3c2=O)c1 the results were Cruzain inh Det 4%, Cruzain noTriton 5µM* and NS1 inh -6%.
`COc1ccc(COc2cccnc2N)cc1` gave NS1 inh -2%.
`O=C(Cn1c(=O)n(Cc2ccc(C(=O)NCc3ccccc3Cl)cc2)c(=O)c2ccccc21)Nc1ccc(F)c(Cl)c1` gave Cruzain inh Det -2% and Cruzain noTriton 7.9µM*.
`N#Cc1ccc(Cl)cc1NC(=O)COC(=O)[C@H](CCC(N)=O)NC(=O)c1ccc(F)cc1` gave Cruzain inh Det 20µM*, Cruzain noTriton 20µM* and NS1 inh 2%.
Screening Cc1cc(C)c(NC(=O)Cn2c(=O)n(Cc3ccc(C(=O)NCc4ccc5c(c4)OCO5)cc3)c(=O)c3ccccc32)c(C)c1 returned Cruzain inh Det -2% and Cruzain noTriton 4%.
